This note sets out measurements from PubChem BioAssay (EPA / NIEHS).

Inconclusive results are not listed. Calls of active or inactive are those of the source. How the source made its calls, unless noted: active means hit-call score of the fitted dose curve at least 0.9, where 1 is the maximum; inactive means score below 0.9.

Assay [1] can be described thus: ATG_DR4_LXR_CIS: Attagene CIS-FACTORIAL HepG2 Assay for human Liver X Receptor (LXR), DR4 submotif (AID 2282929). As to conditions: HepG2 Attagene DR4 cis-reporter, mRNA transcription; actives raise or lower the signal. The gist of the method: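 Fluorescence intensity of labelled reporter cDNA fragments, separated by capillary electrophoresis, gives the signal. HepG2 cells bearing cis-regulated reporter constructs were treated 24 h; activity fitted bidirectionally relative to DMSO negative control.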

The nature of assay [2]: ATG_Ets_CIS: Attagene CIS-FACTORIAL HepG2 Assay for human Erythroblast Transformation Specific (ETS) (AID 2282941). As to conditions: HepG2 ETS cis-reporter transcription, actives raise or lower the signal. Put shortly:
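Multiplexed reporter transcript profiling: HepG2, 24 h treatment, total RNA to cDNA, PCR, 6-FAM labelling, HpaI cut, capillary electrophoresis. Gain- or loss-of-signal fitted against DMSO.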

Assay [3] deals with Hypoxia-inducible factor 1-alpha (Homo sapiens) (UniProt Q16665). In words: ATG_HIF1a_CIS: Attagene CIS-FACTORIAL HepG2 Assay for human Hypoxia Inducible Factor 1 (HIF1A) (AID 2282951). Conditions: HepG2 Attagene cis-factorial HIF1a reporter transcription; actives raise or lower the signal. Put shortly:
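Fluorescence intensity of capillary-separated, 6-FAM-labelled reporter amplicons gives mRNA induction in HepG2 cells carrying transfected cis-promoter reporter units; cells exposed 24 h, responses fitted up or down from DMSO.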

For assay [4], the target named is Hepatocyte nuclear factor 6 (Homo sapiens) (UniProt Q9UBC0). In words: ATG_HNF6_CIS: Attagene CIS-FACTORIAL HepG2 Assay for human Hepatocyte Nuclear Factor 6 (HNF6) (AID 2282952). Conditions: HepG2 Attagene cis-factorial HNF6 reporter transcription; actives raise or lower the signal. Put shortly:
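Endogenous factor activity read in transiently transfected HepG2 via promoter-regulated reporter transcripts. RNA harvested 24 h post-dosing, reverse-transcribed, PCR-amplified, FAM-labelled, HpaI-digested and resolved by capillary electrophoresis; fitted in both directions against DMSO.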

In assay [5] the target is Heat shock factor protein 1 (Homo sapiens) (UniProt Q00613). As to the kind of experiment: ATG_HSE_CIS: Attagene CIS-FACTORIAL HepG2 Assay for human Heat Shock Transcription Factor 1 (HSE) (AID 2282953). Conditions: HepG2 HSE cis-reporter, Attagene RNA transcription; actives raise or lower the signal. The gist of the method: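 Reporter mRNA induction in HepG2 is measured 24 h after dosing, using transiently transfected multiplexed cis-regulated reporter units. Signal comes from capillary electrophoresis of labelled RT-PCR products, with DMSO as negative control.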

Assay [6] is described as follows: ATG_Sox_CIS: Attagene CIS-FACTORIAL HepG2 Assay for human SRY-box transcription factor (SOX) (AID 2282960). Conditions: HepG2 Attagene cis-factorial SOX reporter, mRNA; actives raise or lower the signal. The gist of the method: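 Measures mRNA induction of a SOX1-associated reporter in HepG2 after 24 h dosing. Fluorescently labelled RT-PCR fragments are separated by capillary electrophoresis, and gain or loss relative to DMSO control is fitted.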

A short description of assay [7]: ATG_TA_CIS: Attagene CIS-FACTORIAL HepG2 Assay for human TA Basal Promoter (AID 2282964). As to conditions: HepG2 Attagene CIS-factorial TA basal promoter reporter; actives raise or lower the signal. Put shortly: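 Cis-factorial format in HepG2: reporters report endogenous factors, not chimeric Gal4 fusions. After 24 h treatment, reporter transcripts were measured by RT-PCR-capillary electrophoresis fluorescence, analysed bidirectionally versus DMSO.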

The nature of assay [8]: ATG_TCF_b_cat_CIS: Attagene CIS-FACTORIAL HepG2 Assay for human T-Cell-Factor with beta-catenin (TCF/b-cat) (AID 2282965). As to conditions: HepG2 TCF/beta-catenin cis-reporter transcription, actives raise or lower the signal. The gist of the method:
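Measured: reporter mRNA in HepG2 transiently transfected with cis-promoter reporter units, 24 h after chemical addition. Fitting was bidirectional, DMSO as negative control.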

A short description of assay [9]: ATG_TGFb_CIS: Attagene CIS-FACTORIAL HepG2 Assay for human Transforming Growth Factor (TGF) (AID 2282967). Conditions: HepG2 Attagene CIS TGFb reporter, mRNA transcription; actives raise or lower the signal. Put shortly:
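Multiplexed cis-reporter HepG2 system, 24 h treatment; mRNA induction read by fluorescence after RT-PCR and CE; DMSO negative control, bidirectional curve fitting.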

Assay [10] has as its target X-box-binding protein 1 (Homo sapiens) (UniProt P17861). As to the kind of experiment: ATG_Xbp1_CIS: Attagene CIS-FACTORIAL HepG2 Assay for human X-box Binding Protein 1 (XBP1) (AID 2282972). Conditions: HepG2 XBP1 cis-element reporter, Attagene multiplex; actives raise or lower the signal. The gist of the method:
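Human hepatoma HepG2, cis-element reporter system, 24 h treatment; mRNA quantified by RT-PCR/CE fluorescence; fit relative to DMSO.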

Assay [11] addresses Transcriptional activator Myb (Homo sapiens) (UniProt P10242). In words: ATG_Myb_CIS: Attagene CIS-FACTORIAL HepG2 Assay for human Myeloblastosis (Myb) Proto-Oncogene Transcription Factor (AID 2282986). Conditions: HepG2 Attagene CIS-FACTORIAL Myb reporter transcription; actives raise or lower the signal. The gist of the method:
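Transiently transfected HepG2 cells, treated 24 h. Reporter mRNA quantified by RT-PCR/capillary electrophoresis; bidirectional fit relative to DMSO.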

The target of assay [12] is Nuclear respiratory factor 1 (Homo sapiens) (UniProt Q16656). In words: ATG_NRF1_CIS: Attagene CIS-FACTORIAL HepG2 Assay for human Nuclear Respiratory Factor 1 (NRF1) Orphan Gene (AID 2282987). As to conditions: HepG2 NRF1 cis-element reporter, Attagene multiplex; actives raise or lower the signal. Put shortly: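 Cells (HepG2, transient MRTU transfection) are exposed to compound for 24 h, then RNA isolated and reporter mRNA amplified and fluorescently labelled. Fragments are separated by capillary electrophoresis; signal change is fitted bidirectionally relative to DMSO.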

Assay [13] has as its target Myc proto-oncogene protein (Homo sapiens) (UniProt P01106). In words: ATG_Myc_CIS: Attagene CIS-FACTORIAL HepG2 Assay for human Myelocytomatosis (Myc) Proto-Oncogene Transcription Factor (AID 2282990). As to conditions: HepG2, Attagene cis-reporter transcription factor activity; actives raise or lower the signal. Put shortly:
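Cells of the HepG2 human liver line bear multiple cis-driven reporter transcription units. Reporter mRNA after 24 h exposure is reverse-transcribed, amplified, labelled and resolved by capillary electrophoresis, with gain- or loss-of-signal fitting relative to DMSO.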

Assay [14] in a line: ATG_NRF2_ARE_CIS: Attagene CIS-FACTORIAL HepG2 Assay for human Nuclear Factor Erythroid 2 Related Factor 2 (NFR2) response to Antioxidant Response Elements (ARE) (AID 2282992).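 On AC50: reporter mRNA level measured by RT-PCR and capillary electrophoresis fluorescence.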 Conditions: HepG2 Attagene ARE/NRF2 reporter, transcription factor activity; actives raise or lower the signal. Put shortly:
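Fluorescence intensity of reporter-specific cDNA fragments, separated by capillary electrophoresis, reflects mRNA induction in transfected HepG2 cells at 24 h. Activity is fitted bidirectionally, DMSO serving as baseline.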

Assay [15] is described as follows: ATG_Oct_MLP_CIS: Attagene CIS-FACTORIAL HepG2 Assay for human Octamer-Binding Transcription Factor (Oct) (AID 2282993). As to conditions: HepG2 Attagene cis-factorial Oct reporter, mRNA; actives raise or lower the signal. Put shortly: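 After 24 h compound exposure, transfected HepG2 cells were lysed for total RNA; reporter-specific cDNA was PCR-amplified, fluorescently labelled and sized by capillary electrophoresis. Bidirectional curve fitting used DMSO as baseline.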

Assay [16] deals with Cellular tumor antigen p53 (Homo sapiens) (UniProt P04637). In words: ATG_p53_CIS: Attagene CIS-FACTORIAL HepG2 Assay for human p53 Transcription Factor (AID 2282994). Conditions: HepG2 p53 cis-element reporter, Attagene mRNA; actives raise or lower the signal. The gist of the method: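 Transiently transfected HepG2 (multiple cis reporter transcription units); exposure 24 h; reporter RNA via RT-PCR, 6-FAM extension, 2 h HpaI digest at 37 C, CE detection; DMSO baseline.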

Assay [17] deals with Nuclear receptor subfamily 1 group I member 2 (Homo sapiens) (UniProt O75469). In words: ATG_PXR_TRANS: Attagene TRANS-FACTORIAL HepG2 Assay for human Pregnane X Receptor (PXR) (AID 2283008; active means hit-call score of the fitted dose curve at least 0.9, where 1 is the maximum). Put shortly: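 Transient HepG2 transfectants carrying multiplexed reporter transcription units; PXR activity read through a Gal4 chimera. 24 h exposure. RT-PCR/CE fluorescence; upward curve fit referenced to DMSO.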

Assay [18] in a line: ATG_M_06_CIS: Attagene CIS-FACTORIAL HepG2 Assay for M06 Transcription Factor (Internal Marker) (AID 2282950). Conditions: HepG2 Attagene CIS-FACTORIAL M06 internal marker reporter; actives raise or lower the signal. Put shortly:
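Measured 24 h post-dosing in transiently transfected HepG2 cells, this internal-marker endpoint reports reporter mRNA via RT-PCR with fluorescent primer extension and capillary electrophoresis. DMSO served as negative control and baseline for bidirectional fitting.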

A short description of assay [19]: ATG_TAL_CIS: Attagene CIS-FACTORIAL HepG2 Assay for human TAL Basal Promoter (AID 2282966).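 Further: background control endpoint measuring basal TAL promoter reporter mRNA not a specific factor.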 As to conditions: HepG2 Attagene cis-factorial TAL promoter reporter; actives raise or lower the signal. Put shortly: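 Background-control endpoint: basal TAL promoter reporter transcripts in transiently transfected HepG2, measured 24 h after dosing. Read-out by RT-PCR with fluorescent primer extension and capillary electrophoresis; gain or loss of signal fitted relative to DMSO.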

Assay [20] is described as follows: ATG_XTT_Cytotoxicity: Cytotoxicity Assessment in the Attagene TRANS-FACTORIAL HepG2 Assay (AID 2283584; active means hit-call score of the fitted dose curve at least 0.9, where 1 is the maximum). Put shortly: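 Viability endpoint from XTT after 24 h chemical exposure of reporter-transfected human HepG2 liver cells; signal loss fitted relative to DMSO negative control.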

Chain of Myc proto-oncogene protein (Homo sapiens) (P01106 whole entry, looked up): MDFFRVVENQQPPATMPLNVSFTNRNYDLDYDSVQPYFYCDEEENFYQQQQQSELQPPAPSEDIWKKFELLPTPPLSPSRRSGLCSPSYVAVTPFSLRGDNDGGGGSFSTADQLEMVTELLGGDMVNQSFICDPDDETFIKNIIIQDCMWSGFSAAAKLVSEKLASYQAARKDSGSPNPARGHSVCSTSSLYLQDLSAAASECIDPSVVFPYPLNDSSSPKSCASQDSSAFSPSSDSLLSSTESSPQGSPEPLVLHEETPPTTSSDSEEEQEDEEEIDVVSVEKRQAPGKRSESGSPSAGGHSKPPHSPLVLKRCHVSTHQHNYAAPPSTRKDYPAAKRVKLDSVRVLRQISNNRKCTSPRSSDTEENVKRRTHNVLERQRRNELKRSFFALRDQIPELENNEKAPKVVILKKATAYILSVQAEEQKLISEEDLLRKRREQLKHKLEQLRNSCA
Chain of Nuclear respiratory factor 1 (Homo sapiens) (Q16656 whole entry, looked up, the tested form may be a part): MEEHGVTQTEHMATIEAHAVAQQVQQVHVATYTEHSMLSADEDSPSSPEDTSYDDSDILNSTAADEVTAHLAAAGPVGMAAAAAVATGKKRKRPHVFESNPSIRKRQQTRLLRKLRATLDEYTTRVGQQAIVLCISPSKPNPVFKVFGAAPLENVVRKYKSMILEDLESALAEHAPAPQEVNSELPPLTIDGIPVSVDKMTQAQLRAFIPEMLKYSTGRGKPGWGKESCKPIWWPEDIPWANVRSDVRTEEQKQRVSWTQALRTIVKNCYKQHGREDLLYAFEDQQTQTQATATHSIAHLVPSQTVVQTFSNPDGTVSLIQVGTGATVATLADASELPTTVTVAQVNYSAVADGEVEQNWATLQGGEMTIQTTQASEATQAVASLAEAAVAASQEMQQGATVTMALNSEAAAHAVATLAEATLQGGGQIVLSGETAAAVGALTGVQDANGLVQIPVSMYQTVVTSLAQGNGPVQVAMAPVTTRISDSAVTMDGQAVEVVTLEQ
Chain of Hypoxia-inducible factor 1-alpha (Homo sapiens) (Q16665 whole entry, looked up): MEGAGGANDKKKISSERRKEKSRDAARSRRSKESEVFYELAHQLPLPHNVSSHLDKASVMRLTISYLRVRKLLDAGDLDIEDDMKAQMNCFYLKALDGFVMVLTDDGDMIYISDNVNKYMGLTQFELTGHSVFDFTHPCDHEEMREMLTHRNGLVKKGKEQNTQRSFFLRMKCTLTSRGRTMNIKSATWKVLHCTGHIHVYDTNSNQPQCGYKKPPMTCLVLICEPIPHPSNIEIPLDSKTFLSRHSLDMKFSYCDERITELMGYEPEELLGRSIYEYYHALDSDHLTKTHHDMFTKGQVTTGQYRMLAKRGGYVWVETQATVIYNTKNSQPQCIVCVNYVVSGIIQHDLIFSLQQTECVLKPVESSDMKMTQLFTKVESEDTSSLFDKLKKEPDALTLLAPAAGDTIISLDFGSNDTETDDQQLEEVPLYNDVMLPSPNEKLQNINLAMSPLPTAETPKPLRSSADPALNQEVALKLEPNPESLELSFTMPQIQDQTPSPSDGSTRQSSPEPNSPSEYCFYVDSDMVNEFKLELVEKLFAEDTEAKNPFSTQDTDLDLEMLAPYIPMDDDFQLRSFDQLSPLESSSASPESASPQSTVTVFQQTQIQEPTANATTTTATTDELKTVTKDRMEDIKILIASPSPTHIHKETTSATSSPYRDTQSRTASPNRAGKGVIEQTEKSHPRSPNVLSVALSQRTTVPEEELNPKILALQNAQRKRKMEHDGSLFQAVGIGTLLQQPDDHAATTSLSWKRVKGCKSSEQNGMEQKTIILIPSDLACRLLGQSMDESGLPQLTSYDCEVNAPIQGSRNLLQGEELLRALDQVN
Chain of Heat shock factor protein 1 (Homo sapiens) (Q00613 whole entry, looked up): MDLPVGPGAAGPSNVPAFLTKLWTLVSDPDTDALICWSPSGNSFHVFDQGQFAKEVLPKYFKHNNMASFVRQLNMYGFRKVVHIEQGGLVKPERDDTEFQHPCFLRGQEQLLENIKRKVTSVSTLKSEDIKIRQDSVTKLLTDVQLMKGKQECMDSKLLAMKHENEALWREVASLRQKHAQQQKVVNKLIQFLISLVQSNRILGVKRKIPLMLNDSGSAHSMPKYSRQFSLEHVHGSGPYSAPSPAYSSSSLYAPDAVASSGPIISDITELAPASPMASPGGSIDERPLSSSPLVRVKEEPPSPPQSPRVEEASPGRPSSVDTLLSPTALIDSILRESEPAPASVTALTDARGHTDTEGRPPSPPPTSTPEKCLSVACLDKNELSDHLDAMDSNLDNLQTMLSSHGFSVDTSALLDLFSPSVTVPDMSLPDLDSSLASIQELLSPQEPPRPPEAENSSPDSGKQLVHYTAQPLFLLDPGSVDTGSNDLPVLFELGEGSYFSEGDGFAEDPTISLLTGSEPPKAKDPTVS
Chain of Transcriptional activator Myb (Homo sapiens) (P10242 whole entry, looked up): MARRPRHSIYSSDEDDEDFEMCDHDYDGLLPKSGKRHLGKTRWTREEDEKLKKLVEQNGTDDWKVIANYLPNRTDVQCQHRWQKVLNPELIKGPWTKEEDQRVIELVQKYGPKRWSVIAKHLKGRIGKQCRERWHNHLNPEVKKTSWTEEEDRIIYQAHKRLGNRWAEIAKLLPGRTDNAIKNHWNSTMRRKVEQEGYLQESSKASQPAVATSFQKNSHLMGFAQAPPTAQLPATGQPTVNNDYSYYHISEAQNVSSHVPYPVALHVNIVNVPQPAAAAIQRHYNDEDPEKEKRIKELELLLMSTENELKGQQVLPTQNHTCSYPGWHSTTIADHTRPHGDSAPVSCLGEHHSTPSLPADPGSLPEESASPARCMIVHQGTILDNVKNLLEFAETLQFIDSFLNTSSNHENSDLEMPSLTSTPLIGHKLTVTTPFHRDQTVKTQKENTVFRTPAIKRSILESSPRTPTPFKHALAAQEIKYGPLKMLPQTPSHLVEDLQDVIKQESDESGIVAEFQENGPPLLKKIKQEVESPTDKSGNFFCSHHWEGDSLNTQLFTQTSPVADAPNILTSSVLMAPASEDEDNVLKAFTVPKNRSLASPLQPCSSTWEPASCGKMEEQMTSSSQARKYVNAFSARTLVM
Chain of X-box-binding protein 1 (Homo sapiens) (P17861 whole entry, looked up): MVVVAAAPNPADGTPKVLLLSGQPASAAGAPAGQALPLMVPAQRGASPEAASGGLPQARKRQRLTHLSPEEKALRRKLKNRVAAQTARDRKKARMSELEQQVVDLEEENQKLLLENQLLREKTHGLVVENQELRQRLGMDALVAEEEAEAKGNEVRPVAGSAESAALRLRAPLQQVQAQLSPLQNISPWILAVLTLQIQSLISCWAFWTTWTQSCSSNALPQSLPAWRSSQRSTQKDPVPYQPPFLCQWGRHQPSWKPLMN
Chain of Nuclear receptor subfamily 1 group I member 2 (Homo sapiens) (O75469 whole entry, looked up, the tested form may be a part): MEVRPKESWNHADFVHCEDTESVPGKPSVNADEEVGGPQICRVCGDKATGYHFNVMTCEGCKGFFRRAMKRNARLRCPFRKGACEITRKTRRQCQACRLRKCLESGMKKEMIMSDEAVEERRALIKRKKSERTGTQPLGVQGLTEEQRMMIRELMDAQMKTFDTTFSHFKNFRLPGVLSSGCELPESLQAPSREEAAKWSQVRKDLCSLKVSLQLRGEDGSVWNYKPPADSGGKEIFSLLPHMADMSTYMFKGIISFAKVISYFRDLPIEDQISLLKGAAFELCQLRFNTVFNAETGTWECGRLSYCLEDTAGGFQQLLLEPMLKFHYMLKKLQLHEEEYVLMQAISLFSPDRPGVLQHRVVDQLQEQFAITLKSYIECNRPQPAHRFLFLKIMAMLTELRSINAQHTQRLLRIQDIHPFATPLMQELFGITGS
Chain of Cellular tumor antigen p53 (Homo sapiens) (P04637 whole entry, looked up): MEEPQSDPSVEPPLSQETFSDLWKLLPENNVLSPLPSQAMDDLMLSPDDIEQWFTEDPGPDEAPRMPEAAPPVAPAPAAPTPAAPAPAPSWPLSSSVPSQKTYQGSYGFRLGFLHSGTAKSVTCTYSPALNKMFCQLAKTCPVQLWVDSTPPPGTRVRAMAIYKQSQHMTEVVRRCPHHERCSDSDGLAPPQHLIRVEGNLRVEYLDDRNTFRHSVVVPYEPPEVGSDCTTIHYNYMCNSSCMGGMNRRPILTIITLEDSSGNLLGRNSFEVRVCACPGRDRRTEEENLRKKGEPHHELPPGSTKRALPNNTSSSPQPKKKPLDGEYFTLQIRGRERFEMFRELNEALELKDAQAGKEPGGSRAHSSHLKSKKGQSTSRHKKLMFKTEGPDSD
Chain of Hepatocyte nuclear factor 6 (Homo sapiens) (Q9UBC0 whole entry, looked up): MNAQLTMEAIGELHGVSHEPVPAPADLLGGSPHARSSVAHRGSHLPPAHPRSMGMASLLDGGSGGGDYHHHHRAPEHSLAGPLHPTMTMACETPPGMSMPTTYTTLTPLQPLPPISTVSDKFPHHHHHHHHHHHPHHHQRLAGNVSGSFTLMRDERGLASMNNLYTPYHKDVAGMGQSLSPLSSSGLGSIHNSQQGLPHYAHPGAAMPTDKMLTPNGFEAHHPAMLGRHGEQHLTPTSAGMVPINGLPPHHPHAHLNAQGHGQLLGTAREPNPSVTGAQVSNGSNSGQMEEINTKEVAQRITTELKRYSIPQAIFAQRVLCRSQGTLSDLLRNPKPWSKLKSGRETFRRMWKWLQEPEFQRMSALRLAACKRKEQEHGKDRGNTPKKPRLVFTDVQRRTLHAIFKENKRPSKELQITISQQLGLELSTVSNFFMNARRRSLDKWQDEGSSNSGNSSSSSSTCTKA

`O=C(O)Cc1c[nH]c2ccccc12`: the outcome in assay [1], in assay [2], in [3], in [4], in assay [5] and in [6] was inactive. Further, the call in assay [7], in assay [8], in [9], in [10], in [11] and in assay [12] was inactive. Also, the compound was called inactive in assay [13], in assay [15], in assay [16] and in [17]. Besides, the AC50 – broadly, the concentration giving half of the maximal activity seen – in [14] was 74.1 µM (active).

`CC1=NN(c2cc(Cl)c(S(=O)(=O)O)cc2Cl)C(=O)C1N=Nc1ccc(S(=O)(=O)O)cc1` (configuration not stated): the result in assay [2], in assay [18], in assay [3], in assay [4], in [5] and in [6] was inactive. Further, the result in assay [7], in [8], in assay [19], in assay [9], in assay [10] and in [11] was inactive. For the same compound, the outcome in assay [12], in assay [13], in assay [14], in assay [15], in assay [16] and in [17] was inactive. For the same compound, the compound was classed as inactive in assay [20].

With `CC1=C(CC(=O)O)c2cc(F)ccc2/C1=C\c1ccc(S(C)=O)cc1` (configuration not stated), the call in [2], in [18], in assay [4], in assay [6], in assay [7] and in assay [8] was inactive. Also, the outcome in assay [19], in assay [9], in [10], in assay [11], in assay [12] and in assay [13] was inactive. The result in assay [15] and in assay [16] was inactive. Further, the values for the AC50 in [5], in [14] and in assay [17] were 180 µM (active), 23 µM (active) and 26.5 µM (active), respectively.

Take `Sc1nc2ccccc2s1`: the result in assay [2], in [18], in [3], in [4], in [5] and in assay [6] was inactive. Besides, the compound was classed as inactive in [7], in assay [8], in assay [19], in assay [9], in assay [10] and in assay [11]. Besides, the result in [12], in assay [13], in assay [15], in assay [16], in assay [17] and in assay [20] was inactive. In assay [14], the AC50 is 100 µM (active).
